PubChem BioAssay AID1159580 (chemical genetic matrix, 2015)
Where “and” joins values, the source holds several entries; their conditions need not be identical. Equal values may be shown once. Among all 5,500 compounds or so, about 2,000 (36%) were called active. Inconclusive results (about 18%) are left out. Cut-off read from the data, not from the text of the source: active = normalized growth mostly below about 0.91 (no sharp cut-off); inconclusive = no clear call, values can overlap the other calls; inactive = mostly above about 0.92. The list shows a part of the results.

Experiment: chemical genetic growth profiling, strain panel (AID 1159580);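 note: tested at 20 µM; growth read once vehicle control cultures reached saturation at 30 °C; 1 = growth at the plate median or of vehicle wells; lower values mean less growth of the strain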
Settings: growth OD

Measured: normalized growth

Cc1cc(N)c2ccccc2[n+]1CCCCCCCCCC[n+]1c(C)cc(N)c2ccccc21
active: S. cerevisiae deletion strains, locus YJL187C, strain SWE1, active compounds read low 0.066 | S. cerevisiae deletion strains, locus YJR043C, strain POL32, active compounds read low 0.0703 | S. cerevisiae deletion strains, locus YJR075W, strain HOC1, active compounds read low 0.0707 and 0.0679 | S. cerevisiae deletion strains, locus YKL009W, strain mrt4, active compounds read low 0.107 | S. cerevisiae deletion strains, locus YKL068W, active compounds read low 0.0834 | S. cerevisiae deletion strains, locus YKL085W, strain MDH1 (second series), active compounds read low 0.0842 | S. cerevisiae deletion strains, locus YKL085W, strain MDH1, active compounds read low 0.0842 | S. cerevisiae deletion strains, locus YKL160W, strain elf1, active compounds read low 0.0728 | S. cerevisiae deletion strains, locus YKL190W, strain CNB1, active compounds read low 0.0496 | S. cerevisiae deletion strains, locus YKR001C, strain vps1, active compounds read low 0.0684 | S. cerevisiae deletion strains, locus YKR026C, strain gcn3, active compounds read low 0.0705 | S. cerevisiae deletion strains, locus YKR091W, strain srl3, active compounds read low 0.0679 | S. cerevisiae deletion strains, locus YLL001W, strain dnm1, active compounds read low 0.0644 | S. cerevisiae deletion strains, locus YLL026W, active compounds read low 0.0616 | S. cerevisiae deletion strains, locus YLL041C, strain sdh2, active compounds read low 0.0642 | S. cerevisiae deletion strains, locus YLR027C, strain aat2, active compounds read low 0.0617 | S. cerevisiae deletion strains, locus YLR039C, strain RIC1, active compounds read low 0.0806 | S. cerevisiae deletion strains, locus YLR058C, strain SHM2, active compounds read low 0.0484 | S. cerevisiae deletion strains, locus YLR102C, strain apc9, active compounds read low 0.0687 | S. cerevisiae deletion strains, locus YLR221C, strain rsa3, active compounds read low 0.0648 | S. cerevisiae deletion strains, locus YLR258W, strain gsy2, active compounds read low 0.0653 | S. cerevisiae deletion strains, locus YLR262C, strain YPT6 (second series), active compounds read low 0.0835 | S. cerevisiae deletion strains, locus YLR262C, strain YPT6, active compounds read low 0.107 | S. cerevisiae deletion strains, locus YLR268W, strain sec22, active compounds read low 0.0712 | S. cerevisiae deletion strains, locus YLR320W, strain mms22, active compounds read low 0.0855 | S. cerevisiae deletion strains, locus YLR330W, strain CHS5, active compounds read low 0.0547 | S. cerevisiae deletion strains, locus YLR342W, strain FKS1 (second series), active compounds read low 0.0723 | S. cerevisiae deletion strains, locus YLR342W, strain FKS1, active compounds read low 0.0695 | S. cerevisiae deletion strains, locus YLR357W, strain rsc2, active compounds read low 0.126 | S. cerevisiae deletion strains, locus YLR370C, strain arc18, active compounds read low 0.0633 | S. cerevisiae deletion strains, locus YLR371W, strain rom2, active compounds read low 0.0663 | S. cerevisiae deletion strains, locus YLR384C, strain iki3, active compounds read low 0.0616 | S. cerevisiae deletion strains, locus YLR418C, strain cdc73, active compounds read low 0.101 | S. cerevisiae deletion strains, locus YML016C, strain PPZ1, active compounds read low 0.0475 | S. cerevisiae deletion strains, locus YML032C, strain rad52, active compounds read low 0.0723 | S. cerevisiae deletion strains, locus YML120C, strain ndi1, active compounds read low 0.0605 | S. cerevisiae deletion strains, locus YML124C, strain tub3, active compounds read low 0.0637 | S. cerevisiae deletion strains, locus YMR058W, strain fet3, active compounds read low 0.0627 | S. cerevisiae deletion strains, locus YMR078C, strain ctf18, active compounds read low 0.0768 | S. cerevisiae deletion strains, locus YMR125W, strain sto1, active compounds read low 0.0824 | S. cerevisiae deletion strains, locus YMR129W, active compounds read low 0.069 | S. cerevisiae deletion strains, locus YMR205C, strain PFK2, active compounds read low 0.0906 | S. cerevisiae deletion strains, locus YMR223W, strain ubp8, active compounds read low 0.0681 | S. cerevisiae deletion strains, locus YMR231W, strain pep5, active compounds read low 0.0782 | S. cerevisiae deletion strains, locus YMR263W, strain SAP30, active compounds read low 0.0586 | S. cerevisiae deletion strains, locus YMR307W, strain GAS1, active compounds read low 0.119 and 0.0541 | S. cerevisiae deletion strains, locus YNL067W, strain RPL9B, active compounds read low 0.0529 | S. cerevisiae deletion strains, locus YNL071W, strain lat1, active compounds read low 0.0636 | S. cerevisiae deletion strains, locus YNL128W, strain TEP1, active compounds read low 0.0667 and 0.0791 | S. cerevisiae deletion strains, locus YNL153C, strain GIM3, active compounds read low 0.0526 and 0.0904 | S. cerevisiae deletion strains, locus YNL175C, strain NOP13, active compounds read low 0.0762 | S. cerevisiae deletion strains, locus YNL197C, strain WHI3, active compounds read low 0.0722 | S. cerevisiae deletion strains, locus YNL209W, strain ssb2, active compounds read low 0.0673 | S. cerevisiae deletion strains, locus YNL224C, strain SQS1, active compounds read low 0.0723 | S. cerevisiae deletion strains, locus YNL233W, strain BNI4, active compounds read low 0.0625 | S. cerevisiae deletion strains, locus YNL248C, strain rpa49, active compounds read low 0.0815 | S. cerevisiae deletion strains, locus YNL250W, strain rad50, active compounds read low 0.136 | S. cerevisiae deletion strains, locus YNL271C, strain bni1, active compounds read low 0.0837 | S. cerevisiae deletion strains, locus YNL298W, strain CLA4, active compounds read low 0.0752 | S. cerevisiae deletion strains, locus YNL307C, strain MCK1, active compounds read low 0.0714 | S. cerevisiae deletion strains, locus YNL322C, strain KRE1 (second series), active compounds read low 0.0698 | S. cerevisiae deletion strains, locus YNL322C, strain KRE1, active compounds read low 0.0558 | S. cerevisiae deletion strains, locus YNR049C, strain mso1, active compounds read low 0.0605 | S. cerevisiae deletion strains, locus YNR052C, strain pop2, active compounds read low 0.0672 | S. cerevisiae deletion strains, locus YOL006C, strain TOP1, active compounds read low 0.11 | S. cerevisiae deletion strains, locus YOL147C, strain pex11, active compounds read low 0.0611 | S. cerevisiae deletion strains, locus YOR001W, strain rrp6, active compounds read low 0.0775 | S. cerevisiae deletion strains, locus YOR061W, strain CKA2, active compounds read low 0.0489 | S. cerevisiae deletion strains, locus YOR069W, strain VPS5, active compounds read low 0.0494 | S. cerevisiae deletion strains, locus YOR070C, strain gyp1, active compounds read low 0.0633 | S. cerevisiae deletion strains, locus YOR080W, strain dia2, active compounds read low 0.0687 | S. cerevisiae deletion strains, locus YOR083W, strain WHI5 (second series), active compounds read low 0.081 | S. cerevisiae deletion strains, locus YOR083W, strain WHI5, active compounds read low 0.0703 | S. cerevisiae deletion strains, locus YOR106W, strain vam3, active compounds read low 0.065 | S. cerevisiae deletion strains, locus YOR136W, strain idh2, active compounds read low 0.0784 | S. cerevisiae deletion strains, locus YOR144C, strain elg1, active compounds read low 0.0641 | S. cerevisiae deletion strains, locus YOR184W, strain ser1, active compounds read low 0.0725 | S. cerevisiae deletion strains, locus YOR265W, strain rbl2, active compounds read low 0.0616 | S. cerevisiae deletion strains, locus YOR270C, strain vph1, active compounds read low 0.0961 | S. cerevisiae deletion strains, locus YOR290C, strain snf2, active compounds read low 0.0714 | S. cerevisiae deletion strains, locus YOR316C, strain cot1, active compounds read low 0.066 | S. cerevisiae deletion strains, locus YPL051W, strain arl3, active compounds read low 0.0687 | S. cerevisiae deletion strains, locus YPL055C, strain LGE1, active compounds read low 0.0706 and 0.0896 | S. cerevisiae deletion strains, locus YPL078C, strain atp4, active compounds read low 0.0678 | S. cerevisiae deletion strains, locus YPL106C, strain sse1, active compounds read low 0.111 | S. cerevisiae deletion strains, locus YPL240C, strain hsp82, active compounds read low 0.0603 | S. cerevisiae deletion strains, locus YPL241C, strain CIN2, active compounds read low 0.0524 and 0.0485 | S. cerevisiae deletion strains, locus YPR119W, strain clb2, active compounds read low 0.0709 | S. cerevisiae deletion strains, locus YPR141C, strain kar3, active compounds read low 0.0821 | S. cerevisiae deletion strains, locus YPR163C, strain tif3, active compounds read low 0.0791 | S. cerevisiae deletion strains, locus YPR167C, strain met16, active compounds read low 0.0671 | S. cerevisiae deletion strains, strain wtn01, active compounds read low 0.0664 | S. cerevisiae strains, strain wild type, active compounds read low 0.0519
